Experimental findings from the antibiotic and cytotoxicity screens of Wong et al. (2023) are described below.

Screen size: about 39,000 compounds; about 3,300 (8.5%) were called active. Only a selection was taken, and actives are over-represented in it overall.

In this experiment the test system is HepG2. As to the kind of experiment: cytotoxicity call (relative viability < 0.9). Conditions: 10 µM.
Consider `COCC(=O)N(C)C[C@@H]1Oc2cc(C#Cc3cccnc3)ccc2S(=O)(=O)N([C@H](C)CO)C[C@@H]1C`, for which the cytotoxicity call was “inactive”.
Regarding `COc1ccc(CN(C)C[C@@H]2OCCCC[C@H](C)Oc3ccc(NC(=O)Nc4ccc(OC)cc4)cc3C(=O)N([C@H](C)CO)C[C@@H]2C)cc1`, the cytotoxicity call was “inactive”.
For the molecule `COc1cc(OC)c(C(=O)CCCN2CCCC2)c(OC)c1.Cl`, the cytotoxicity call was “inactive”.
As to `CCC(=O)N(C)C[C@H]1Oc2ncc(C#C[C@H](C)O)cc2C(=O)N([C@H](C)CO)C[C@H]1C`, the cytotoxicity call is “inactive”.
Consider `C[C@@H]1CCCCO[C@@H](CN(C)Cc2ccncc2)[C@H](C)CN([C@@H](C)CO)C(=O)c2cc(NC(=O)C3CCCCC3)ccc2O1`, for which the cytotoxicity call is “inactive”.
For `C[C@@H]1CN([C@@H](C)CO)C(=O)c2cc(NC(=O)Nc3ccccc3)ccc2O[C@@H]1CN(C)Cc1ccc(Oc2ccccc2)cc1`, the cytotoxicity call is “active”.
Take `C[C@@H]1CN([C@H](C)CO)C(=O)c2cccc(NC(=O)Nc3ccc(F)cc3)c2O[C@H]1CN(C)Cc1ccc(Cl)c(Cl)c1`: the cytotoxicity call was “inactive”.
Take `COc1ccc(NC(=O)N(C)C[C@@H]2Oc3c(NC(=O)Nc4cccc5ccccc45)cccc3C(=O)N([C@H](C)CO)C[C@@H]2C)cc1`: the cytotoxicity call is “inactive”.
Turning to `O=C(Oc1cc(O)cc2c1C[C@@H](OC(=O)c1cc(O)c(O)c(O)c1)[C@@H](c1cc(O)c(O)c(O)c1)O2)c1cc(O)c(O)c(O)c1`, the cytotoxicity call was “inactive”.
Regarding `C[C@H]1CN([C@@H](C)CO)C(=O)c2cccc(NC(=O)Nc3ccc(C(F)(F)F)cc3)c2O[C@@H]1CN(C)C(=O)NC1CCCCC1`, the cytotoxicity call was “active”.
Take `COc1ccccc1NC(=O)Nc1ccc2c(c1)C(=O)N(C)C[C@@H](OC)[C@H](C)CN(Cc1ccccc1Cl)[C@H](C)CO2`: the cytotoxicity call is “inactive”.
In the case of `COc1ccc(S(=O)(=O)Nc2ccc3c(c2)C(=O)N([C@@H](C)CO)C[C@H](C)[C@H](CN(C)CC2CCCCC2)OCCCC[C@H](C)O3)cc1`, the cytotoxicity call is “inactive”.
With `Cc1ccc(S(=O)(=O)Nc2cccc3c2O[C@H](CN(C)C(=O)Nc2cccc4ccccc24)[C@H](C)CN([C@H](C)CO)C3=O)cc1` the entry was “inactive”.
With `C[C@@H]1CCCCO[C@H](CN(C)Cc2ccc(C(F)(F)F)cc2)[C@@H](C)CN([C@@H](C)CO)C(=O)c2cc(NC(=O)Nc3ccc(C(F)(F)F)cc3)ccc2O1`, the cytotoxicity call is “inactive”.
With `CC(C)NC(=O)N(C)C[C@@H]1Oc2c(NS(=O)(=O)c3cn(C)cn3)cccc2C(=O)N([C@@H](C)CO)C[C@H]1C` the entry was “inactive”; with `Cc1cccn2c(=O)c(-c3nn[nH]n3)cnc12`, “inactive”; with `COc1ccc(C#Cc2ccc3c(c2)[C@]2(C(=O)N3)[C@H](C(=O)O)[C@H]3C(=O)O[C@H](c4ccccc4)[C@H](c4ccccc4)N3[C@@H]2c2ccccc2OCCO)cc1`, “inactive”.
As for `C[C@H]1CN([C@@H](C)CO)C(=O)c2cccc(NC(=O)Nc3ccc(F)cc3)c2O[C@@H]1CN(C)Cc1ccc(Cl)c(Cl)c1`, the entry is “inactive”; as for `Cc1noc(C)c1NC(=O)N(C)C[C@@H]1OCCCC[C@H](C)Oc2ccc(NC(=O)Nc3cccc4ccccc34)cc2C(=O)N([C@@H](C)CO)C[C@H]1C`, “inactive”; as for `CNC(=O)C[C@@H]1CC[C@H]2[C@@H](COc3ccc(NC(=O)c4ccc(C(F)(F)F)cc4)cc3C(=O)N2C)O1`, “inactive”.
In the case of `C[C@H](CO)N1C[C@H](C)[C@@H](CN(C)CC2CCCCC2)Oc2ccc(NC(=O)Nc3cccc4ccccc34)cc2CC1=O`, the cytotoxicity call was “inactive”.
On to `C[C@@H]1CCCCO[C@H](CN(C)S(=O)(=O)c2ccccc2)[C@H](C)CN([C@@H](C)CO)C(=O)c2cc(NS(=O)(=O)c3cn(C)cn3)ccc2O1`, for which the cytotoxicity call was “inactive”.
As to `CO[C@H]1C[C@@H]2CC[C@@H](C)[C@@](O)(O2)C(=O)C(=O)N2CCCC[C@H]2C(=O)O[C@H]([C@H](C)C[C@@H]2CC[C@@H](OC(=O)C(C)(CO)CO)[C@H](OC)C2)CC(=O)[C@H](C)/C=C(\C)[C@@H](O)[C@@H](OC)C(=O)[C@H](C)C[C@H](C)/C=C/C=C/C=C/1C`, the cytotoxicity call was “inactive”.
As for `C[C@H]1CCCCO[C@H](CN(C)C(=O)c2ccccc2)[C@@H](C)CN([C@@H](C)CO)C(=O)c2cc(NC(=O)NC3CCCCC3)ccc2O1`, the entry is “inactive”; as for `C[C@@H]1CN([C@@H](C)CO)C(=O)Cc2cc(NC(=O)Nc3ccc(F)cc3)ccc2O[C@H]1CN(C)C(=O)Nc1ccc(C(F)(F)F)cc1`, “inactive”.
In the case of `COc1ccc(NC(=O)N(C)C[C@@H]2OCCCC[C@@H](C)Oc3ccc(NS(=O)(=O)c4ccc(C)cc4)cc3C(=O)N([C@H](C)CO)C[C@@H]2C)cc1`, the cytotoxicity call is “inactive”.
Turning to `C[C@H]1CCCCO[C@@H](CN(C)Cc2ccncc2)[C@@H](C)CN([C@@H](C)CO)C(=O)c2cc(NC(=O)Cc3ccccc3)ccc2O1`, the cytotoxicity call is “inactive”.
In the case of `C[C@H](CO)N1C[C@H](C)[C@H](CN(C)S(=O)(=O)c2ccc(C#N)cc2)Oc2ncc(C#Cc3ccc(F)cc3)cc2C1=O`, the cytotoxicity call was “inactive”.
Consider `N[C@H](C(=O)O)[C@@H]1CC(Cl)=NO1`, for which the cytotoxicity call is “active”.
`C[C@H](CO)N1C[C@H](C)[C@@H](CN(C)Cc2ccc3c(c2)OCO3)OCCCC[C@H](C)Oc2ccc(NC(=O)Nc3ccc(C(F)(F)F)cc3)cc2C1=O`: the cytotoxicity call is “active”.
With `C[C@@H]1CN([C@@H](C)CO)C(=O)c2cc(NS(=O)(=O)c3ccc(Cl)cc3)ccc2O[C@@H](C)CCCCO[C@H]1CN(C)Cc1ccc(C(F)(F)F)cc1` the entry was “active”; with `CC=Cc1ccc2n(c1=O)C[C@@H]1[C@@H](CO)[C@H](C(=O)NCCc3cn(C)cn3)N(C(=O)CC)[C@H]21`, “inactive”; with `C[C@@H]1CN([C@H](C)CO)C(=O)c2cccc(NS(=O)(=O)c3ccc(F)cc3)c2O[C@H]1CN(C)C(=O)Nc1cccc2ccccc12`, “inactive”.
In the case of `C[C@@H]1CN([C@H](C)CO)C(=O)c2cccc(NS(=O)(=O)c3ccc(F)cc3)c2O[C@H]1CN(C)S(=O)(=O)c1ccc(F)cc1`, the cytotoxicity call was “inactive”.
For the molecule `Cc1ccc(S(=O)(=O)Nc2ccc3c(c2)CC(=O)N([C@H](C)CO)C[C@H](C)[C@H](CN(C)Cc2ccc(Cl)c(Cl)c2)O3)cc1`, the cytotoxicity call was “active”.
As for `O=C(C[C@@H]1CC[C@@H](NS(=O)(=O)c2ccccc2F)[C@@H](CO)O1)NCCCN1CCOCC1`, the entry is “inactive”; as for `Cc1ccc(S[C@]2(C(=O)NCCCN(C)C)CC(=O)N(Cc3cc(C(F)(F)F)cc(C(F)(F)F)c3)[C@@H]2c2ccc(CO)cc2)cc1`, “inactive”.
For `C[C@H](CO)N1C[C@H](C)[C@@H](CN(C)S(=O)(=O)c2ccc(Cl)cc2)OCCCC[C@H](C)Oc2ccc(NC(=O)Nc3ccc(C(F)(F)F)cc3)cc2C1=O`, the cytotoxicity call was “inactive”.
With `Cc1ccc(S(=O)(=O)Nc2ccc3c(c2)C(=O)N([C@H](C)CO)C[C@@H](C)[C@H](CN(C)Cc2ccc(C(F)(F)F)cc2)OCCCC[C@@H](C)O3)cc1`, the cytotoxicity call is “active”.
Consider `CC1(C)SC2C(NC(=O)Cc3ccccc3)C(=O)N2C1C(=O)[O-].[K+]` (stereo not given), for which the cytotoxicity call was “inactive”.
In the case of `C[C@H]1CN([C@@H](C)CO)C(=O)c2cc(NC(=O)Nc3ccc(C(F)(F)F)cc3)ccc2O[C@H]1CN(C)Cc1ccc2c(c1)OCO2`, the cytotoxicity call was “active”.
As to `C[C@@H]1CN([C@@H](C)CO)C(=O)c2cc(NC(=O)CCCCCC(=O)Nc3ccccc3N)ccc2O[C@@H]1CN(C)Cc1ccc(-c2ccccc2)cc1`, the cytotoxicity call was “active”.
For the molecule `COc1ccc(NC(=O)N(C)C[C@@H]2OCCCC[C@@H](C)Oc3ccc(NS(=O)(=O)c4ccc(OC)cc4)cc3C(=O)N([C@@H](C)CO)C[C@@H]2C)cc1`, the cytotoxicity call is “inactive”.
Consider `CC(C)NC(=O)Nc1cccc2c1O[C@@H](CN(C)C(=O)NC1CCCCC1)[C@@H](C)CN([C@H](C)CO)C2=O`, for which the cytotoxicity call is “inactive”.
Regarding `Cc1noc(C)c1S(=O)(=O)Nc1ccc2c(c1)C(=O)N([C@H](C)CO)C[C@H](C)[C@@H](CN(C)Cc1ccc3c(c1)OCO3)O2`, the cytotoxicity call is “inactive”.
In the case of `COc1ccc(C#Cc2ccc3c(c2)[C@]2(C(=O)N3)[C@H](c3ccc(O)cc3)N3[C@H](c4ccccc4)[C@H](c4ccccc4)OC(=O)[C@H]3[C@@H]2C(=O)N2CCCCCCC2)cc1`, the cytotoxicity call is “inactive”.
`CCCCOC(=O)c1ccc(O)cc1`: the cytotoxicity call was “inactive”.
Regarding `C[C@H]1CCCCO[C@H](CN(C)Cc2ccc(Cl)c(Cl)c2)[C@@H](C)CN([C@@H](C)CO)C(=O)c2cc(NS(C)(=O)=O)ccc2O1`, the cytotoxicity call is “inactive”.
With `COc1ccc(-c2cnc3c(c2)C(=O)N([C@H](C)CO)C[C@@H](C)[C@H](CN(C)C(=O)C2CCOCC2)O3)cc1` the entry was “inactive”.
As for `COC(=O)Nc1nc2ccc(Sc3ccccc3)cc2[nH]1`, the cytotoxicity call was “active”.
As to `C[C@@H]1CN([C@@H](C)CO)C(=O)Cc2cc(NC(=O)Nc3ccc(F)cc3)ccc2O[C@H]1CN(C)Cc1ccc(Oc2ccccc2)cc1`, the cytotoxicity call was “active”.
As for `O=C(O)c1ccccn1`, the entry is “inactive”; as for `C[C@@H]1CCCCO[C@H](CN(C)Cc2ccccc2)[C@H](C)CN([C@@H](C)CO)C(=O)c2cc(NC(=O)CCC(F)(F)F)ccc2O1`, “inactive”.
In the case of `Cn1c(=O)cc(N2CCCC(N)C2)n(Cc2ccccc2C#N)c1=O.O=C(O)c1ccccc1` (stereo not given), the cytotoxicity call was “active”.
With `C[C@H]1CCCCO[C@H](CN(C)S(=O)(=O)c2ccc(Cl)cc2)[C@@H](C)CN([C@@H](C)CO)C(=O)c2cc(NC(=O)c3ccccc3)ccc2O1` the entry was “active”; with `Cc1noc(C)c1S(=O)(=O)N(C)C[C@H]1OCc2cn(nn2)CCCC(=O)N([C@H](C)CO)C[C@@H]1C`, “inactive”.
In the case of `CC(O)C(=O)Nc1c(I)c(C(=O)NC(CO)CO)c(I)c(C(=O)NC(CO)CO)c1I` (stereo not given), the cytotoxicity call was “inactive”.
For the molecule `COc1ccc([Si](C)(C)[C@H]2[C@H](CC(=O)N(CCO)Cc3ccccc3)O[C@@]3(C(=O)N(C)c4c(Br)cc(C)cc43)[C@@H]2C)cc1`, the cytotoxicity call is “active”.
As for `Cc1noc(C)c1NC(=O)N(C)C[C@H]1Oc2ncc(C#CCC(C)C)cc2C(=O)N([C@@H](C)CO)C[C@@H]1C`, the entry is “inactive”.
As to `C[C@H]1CN([C@@H](C)CO)C(=O)c2cc(NS(=O)(=O)c3cn(C)cn3)ccc2O[C@@H]1CN(C)Cc1ccccc1`, the cytotoxicity call is “inactive”.
